According to the supplement of paper PMC3334620:
The full ranking holds about 33,000 sequences; the median of “E-score (-0.5 to 0.5)” is about -0.0014, and the highest 2% start at about 0.25. The sample holds the highest values, similar sequences and a random draw of the others, so the mix is not that of the screen.

What follows are sequences tested against T1, Cad1 (UniProt P24813) (assay: PBM E-score (8-mer binding enrichment) (E-score (-0.5 to 0.5)); higher = stronger / more preferred TF binding). Settings: protein concentration: 100 nM; construct: GST-full length.
T1 sequence: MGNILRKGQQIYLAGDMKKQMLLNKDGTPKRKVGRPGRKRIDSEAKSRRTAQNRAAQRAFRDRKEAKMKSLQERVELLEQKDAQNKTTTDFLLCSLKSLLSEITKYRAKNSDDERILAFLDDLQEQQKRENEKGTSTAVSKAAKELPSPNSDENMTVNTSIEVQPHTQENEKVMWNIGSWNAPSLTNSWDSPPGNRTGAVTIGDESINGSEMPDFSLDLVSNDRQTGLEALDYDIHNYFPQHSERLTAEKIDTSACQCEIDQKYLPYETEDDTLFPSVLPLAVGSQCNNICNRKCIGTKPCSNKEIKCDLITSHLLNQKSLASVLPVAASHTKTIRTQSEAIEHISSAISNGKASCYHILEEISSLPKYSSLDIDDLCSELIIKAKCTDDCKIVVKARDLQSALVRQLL
Procedure: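 Universal 'all 10-mer' protein binding microarrays (Agilent AMADID 015681) probed with GST-tagged S. cerevisiae TFs (full-length or DBD) made by in vitro transcription/translation (PURExpress), about 100-200 nM. Bound TF was detected with fluorescent anti-GST. Each ungapped 8-mer (which stands for itself and its reverse complement) is scored by the PBM enrichment score (E-score), a modified Wilcoxon-Mann-Whitney statistic from -0.5 to +0.5, computed with the Universal PBM Analysis Suite. Scale: above 0.35 generally sequence-specific binding.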
AAAATTAC was tested, and the “PBM E-score” value was 0.072. CAACTGTC was tested, and the “PBM E-score” value was 0.0813. CATAATTC was tested, and the “PBM E-score” value was 0.0611. For CATGCATC, the “PBM E-score” value was 0.148. In the case of ATCCGTTC, the “PBM E-score” value is reported as 0.229. AGACGTCA was tested, and the “PBM E-score” value was -0.096. CTAATCTA was tested, and the “PBM E-score” value was 0.0215. AATATCGG was tested, and the “PBM E-score” value was 0.183. In the case of CTTATAAG, the “PBM E-score” value is reported as -0.047. With CGCAATCC the “PBM E-score” value was 0.248. For AAAGATAC, the “PBM E-score” value was -0.051. For ACACTTTA, the “PBM E-score” value was 0.0868. With CATTAGTA the “PBM E-score” value was 0.304. For GATCGCGC, the “PBM E-score” value was 0.118. For CTGGCCAG, the “PBM E-score” value was -0.159. With AAGCGCCT the “PBM E-score” value was -0.165. With AACGCCTG the “PBM E-score” value was 0.0294. With GCGCAGTA the “PBM E-score” value was 0.149. For CCAGCTAA, the “PBM E-score” value was -0.0477. TGTACCAA was tested, and the “PBM E-score” value was -0.0377. For ATATCGTG, the “PBM E-score” value was 0.164. For TACGCTCA, the “PBM E-score” value was -0.0567. With CCCTAGGC the “PBM E-score” value was -0.079. AATATTAC was tested, and the “PBM E-score” value was 0.347. For AATTAGTA, the “PBM E-score” value was 0.316. For CACAGTAG, the “PBM E-score” value was -0.0343. CGGCGCGC was tested, and the “PBM E-score” value was 0.258. In the case of CGTTAGTA, the “PBM E-score” value is reported as 0.289. For CCTGACAA, the “PBM E-score” value was -0.0066. With ATTGGTAA the “PBM E-score” value was 0.257. For GAGGTGGC, the “PBM E-score” value was -0.149. GTAGATCA was tested, and the “PBM E-score” value was 0.0116. In the case of AGATTACG, the “PBM E-score” value is reported as 0.252. CCTTGGGA was tested, and the “PBM E-score” value was -0.00782. For CTTACGTC, the “PBM E-score” value was -0.0353. For CTTCGTAA, the “PBM E-score” value was 0.0607. AACGTAAC was tested, and the “PBM E-score” value was -0.00693. For ACTAATCT, the “PBM E-score” value was 0.135. For CACCTAAA, the “PBM E-score” value was 0.0285. With ACTACTAA the “PBM E-score” value was 0.158. ATATTCAA was tested, and the “PBM E-score” value was 0.144. In the case of ATTATTTC, the “PBM E-score” value is reported as 0.2. With ATATTTGG the “PBM E-score” value was 0.146. CTGGCTGC was tested, and the “PBM E-score” value was -0.0751. For ATTTTATG, the “PBM E-score” value was 0.255. For TGTATTAA, the “PBM E-score” value was -0.00939. CCATATCA was tested, and the “PBM E-score” value was -0.00962. For CTCAATTC, the “PBM E-score” value was 0.066. GCTTCACA was tested, and the “PBM E-score” value was -0.0729. In the case of CGACTTAA, the “PBM E-score” value is reported as 0.0481. For ACGTGGAG, the “PBM E-score” value was -0.0145. With ATACTTCA the “PBM E-score” value was -0.0179. In the case of TTCCGGAA, the “PBM E-score” value is reported as 0.316. For GCAAGGCC, the “PBM E-score” value was 0.0338. In the case of ATAGTGTA, the “PBM E-score” value is reported as 0.0723. CGACTAAG was tested, and the “PBM E-score” value was -0.00537. In the case of AGTGTGGG, the “PBM E-score” value is reported as -0.0209. AGTATTAG was tested, and the “PBM E-score” value was 0.299. CACTAACC was tested, and the “PBM E-score” value was 0.0546. CCAGGCGC was tested, and the “PBM E-score” value was -0.0648. For GCTCGCTA, the “PBM E-score” value was -0.0118. CAAACTAC was tested, and the “PBM E-score” value was -0.0121. For ACTGACAA, the “PBM E-score” value was 0.264. AAAAATTG was tested, and the “PBM E-score” value was -0.134. For AGCAACCA, the “PBM E-score” value was 0.0389. In the case of CAGAGACC, the “PBM E-score” value is reported as -0.145. AAATAATC was tested, and the “PBM E-score” value was 0.198. ATTGCCTG was tested, and the “PBM E-score” value was 0.0283. With ATATTATA the “PBM E-score” value was 0.164. With GTTGTTAA the “PBM E-score” value was 0.259. With CTTTCACA the “PBM E-score” value was 0.209. AAGCCTTG was tested, and the “PBM E-score” value was 0.00151. For CGAGGCGA, the “PBM E-score” value was 0.0962. In the case of AAAGCCTC, the “PBM E-score” value is reported as -0.186. With TAACGAAA the “PBM E-score” value was 0.26. TACAAATA was tested, and the “PBM E-score” value was 0.185. In the case of ATAAGATC, the “PBM E-score” value is reported as 0.0938. With AACAGCGC the “PBM E-score” value was 0.0746. AACACCAG was tested, and the “PBM E-score” value was -0.0336. AGCGCGCT was tested, and the “PBM E-score” value was 0.152. In the case of GGCACACC, the “PBM E-score” value is reported as -0.298. For ACAAATGC, the “PBM E-score” value was 0.255. With CATAGCAC the “PBM E-score” value was -0.0299. AGGGGCGC was tested, and the “PBM E-score” value was -0.103. In the case of ACAGCTAT, the “PBM E-score” value is reported as -0.0503. With GTTTATAA the “PBM E-score” value was 0.264. CTCGGGCA was tested, and the “PBM E-score” value was 0.0974. For ATTTCCAA, the “PBM E-score” value was -0.03. In the case of TAATCGAA, the “PBM E-score” value is reported as 0.35. ATGGGACC was tested, and the “PBM E-score” value was -0.00547. With ACCCGTTC the “PBM E-score” value was -0.0216. GGCTGACC was tested, and the “PBM E-score” value was -0.121. In the case of TATAATAA, the “PBM E-score” value is reported as 0.278. With ATTAATCG the “PBM E-score” value was 0.234. In the case of TAACCCGA, the “PBM E-score” value is reported as -0.00699. For AACCAAAC, the “PBM E-score” value was -0.102. In the case of CACTTCCC, the “PBM E-score” value is reported as -0.118. With CAACATAA the “PBM E-score” value was 0.255. With GTTAGTCA the “PBM E-score” value was 0.266. With ATTCGTTC the “PBM E-score” value was 0.09. In the case of GAACAAAA, the “PBM E-score” value is reported as 0.274. For ATCGCGAG, the “PBM E-score” value was 0.264. ATTAATTC was tested, and the “PBM E-score” value was 0.304. With CATTACGA the “PBM E-score” value was 0.0111. For TAAGCTTA, the “PBM E-score” value was 0.378. In the case of CGCATAGA, the “PBM E-score” value is reported as 0.0454. With GAAGCCAA the “PBM E-score” value was -0.183. GCGATTAA was tested, and the “PBM E-score” value was 0.123. CGTACACG was tested, and the “PBM E-score” value was 0.0454. With ATAATTAG the “PBM E-score” value was 0.285. With GGCCTCAA the “PBM E-score” value was -0.0369. With GTAAGCTA the “PBM E-score” value was 0.298. AAGACAAC was tested, and the “PBM E-score” value was 0.336. With ATGTGCCC the “PBM E-score” value was -0.071. With GATTACTA the “PBM E-score” value was 0.392. GTGCGCGA was tested, and the “PBM E-score” value was -0.0729. For ACCAAAAA, the “PBM E-score” value was 0.278. In the case of ATTCCTTC, the “PBM E-score” value is reported as 0.105. With ACATTGGT the “PBM E-score” value was 0.0584. ACAGCTGG was tested, and the “PBM E-score” value was 0.0155. With AAGTCCTC the “PBM E-score” value was -0.0441. For AATTACTA, the “PBM E-score” value was 0.32. AGATACAA was tested, and the “PBM E-score” value was 0.256. ACTGCTTA was tested, and the “PBM E-score” value was 0.132. With ATTTTTAC the “PBM E-score” value was 0.0299. AGTCAGGC was tested, and the “PBM E-score” value was 0.294. AGTCGGAA was tested, and the “PBM E-score” value was 0.0204. ATTCGTTA was tested, and the “PBM E-score” value was 0.158. For CGACGTTC, the “PBM E-score” value was -0.265. TCCGCTCA was tested, and the “PBM E-score” value was -0.195. In the case of ATCGAACG, the “PBM E-score” value is reported as -0.0756. TATTAATA was tested, and the “PBM E-score” value was 0.339. In the case of ATATCGCC, the “PBM E-score” value is reported as 0.0776. For GGCCTTAC, the “PBM E-score” value was -0.166. In the case of CCTTAGCC, the “PBM E-score” value is reported as -0.00184. With AACCTTGA the “PBM E-score” value was 0.0727. With GGTCGACA the “PBM E-score” value was 0.0882. In the case of CACGGAAG, the “PBM E-score” value is reported as -0.00842. In the case of ATGGGGGC, the “PBM E-score” value is reported as -0.349. For ATAATACA, the “PBM E-score” value was 0.263. AACTTATA was tested, and the “PBM E-score” value was 0.257. With CCCGCGCA the “PBM E-score” value was 0.106. With TATTAACA the “PBM E-score” value was 0.25. In the case of GCGTCGAA, the “PBM E-score” value is reported as 0.116. AATTATGG was tested, and the “PBM E-score” value was 0.216. With CAACTCGA the “PBM E-score” value was 0.175. For CGCATATA, the “PBM E-score” value was -0.0685. In the case of CTTAATCA, the “PBM E-score” value is reported as 0.141. In the case of GATTGCAA, the “PBM E-score” value is reported as 0.117. For CTAACTAA, the “PBM E-score” value was 0.206. In the case of AAAATGGG, the “PBM E-score” value is reported as -0.157. In the case of TTCGACAA, the “PBM E-score” value is reported as 0.0549. For ACCCACTA, the “PBM E-score” value was 0.107. With CTAAGCGA the “PBM E-score” value was 0.0774. GAATTAAA was tested, and the “PBM E-score” value was -0.0332. In the case of ACTCGCGC, the “PBM E-score” value is reported as 0.0881. In the case of GCAGTTAC, the “PBM E-score” value is reported as 0.128. CGCGCGTA was tested, and the “PBM E-score” value was 0.152. For AAAGATTA, the “PBM E-score” value was 0.152. GCCGGGAC was tested, and the “PBM E-score” value was -0.0972. With ATTAGTGC the “PBM E-score” value was 0.353. With GAACGAAA the “PBM E-score” value was -0.0129. GATTAAGA was tested, and the “PBM E-score” value was 0.18. In the case of TAACAATA, the “PBM E-score” value is reported as 0.165. CTTATACC was tested, and the “PBM E-score” value was 0.0668. CGACCGAG was tested, and the “PBM E-score” value was -0.0641. With GTAATCAC the “PBM E-score” value was 0.229. In the case of CCGAGTGC, the “PBM E-score” value is reported as 0.089. In the case of AATATCCC, the “PBM E-score” value is reported as -0.00553. GCCCACAA was tested, and the “PBM E-score” value was -0.153. For AACGGAAT, the “PBM E-score” value was 0.269. TATTAAGA was tested, and the “PBM E-score” value was 0.0149.
